The values that follow come from PubChem BioAssay.

One test deals with PEG-3 (UniProt Q6IN02). Kind of test: inhibition of PEG-3 promoter-driven reporter – cell-based, HeLa, luciferase, CREF/GAPDH counter-screen panel, dose response (AID 624167). The following applies: CREF/GAPDH counter-screens; HeLa PEG-Prom luciferase reporter, overnight, run 1, dose range 1, at 100 µM (top of the series) unless noted.
Sequence of PEG-3 (Q6IN02 whole entry, looked up): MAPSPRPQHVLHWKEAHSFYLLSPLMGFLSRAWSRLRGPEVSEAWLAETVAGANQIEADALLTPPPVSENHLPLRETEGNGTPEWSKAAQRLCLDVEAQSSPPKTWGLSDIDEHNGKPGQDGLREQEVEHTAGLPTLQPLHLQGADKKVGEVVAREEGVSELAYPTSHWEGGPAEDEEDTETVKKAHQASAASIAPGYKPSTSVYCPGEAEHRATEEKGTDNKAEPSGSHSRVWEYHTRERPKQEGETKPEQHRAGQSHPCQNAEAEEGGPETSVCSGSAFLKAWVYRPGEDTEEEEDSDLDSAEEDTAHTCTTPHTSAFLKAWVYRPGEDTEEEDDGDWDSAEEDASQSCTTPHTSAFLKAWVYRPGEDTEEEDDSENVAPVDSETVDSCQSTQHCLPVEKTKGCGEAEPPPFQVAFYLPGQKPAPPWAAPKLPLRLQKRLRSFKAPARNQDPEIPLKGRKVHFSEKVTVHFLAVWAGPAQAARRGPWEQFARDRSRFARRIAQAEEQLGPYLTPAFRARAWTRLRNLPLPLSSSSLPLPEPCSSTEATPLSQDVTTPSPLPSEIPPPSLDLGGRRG
Take `c1ccc(-c2nc(-c3ccccn3)no2)cc1`: the inhibition was 89.5%.
As for `COc1ccccc1CNCC(O)Cn1c2ccccc2c2ccccc21` (stereo not drawn), the inhibition worked out at 102%.
Take `CN(C)c1c([N+](=O)[O-])cc(N2C(=O)C=CC2=O)cc1[N+](=O)[O-]`: the inhibition was determined as 102%.
As for `O=C(Nc1ncc([N+](=O)[O-])s1)c1ccc2c(c1)OCO2`, the inhibition is 96.1%.
Turning to `C/C(=N\NC(=O)c1cc(C2CC2)nc2ccccc12)c1ccc(O)cc1O`, the inhibition was 59.9%.
Still for that read-out and setting: in the case of `Nc1ccc(-c2nc3ccc(C(=O)O)cc3s2)cc1` it was 98.2%; in that of `O=C(NCCc1ccccc1)c1ccc2c(c1)OCO2`, 86.2%; in that of `CN(C)c1ccc(/C=C(\C#N)c2ccccn2)cc1`, 81.8%.
Regarding `CCCN1C=CC(=C2C(=O)c3ccccc3C2=O)C=C1`, the inhibition came out at 102%.
The same measure, in the same setting: in the case of `O=C(/C=C\Nc1ccc2c(c1)OCO2)c1ccccn1` it was 102%.
Still for that read-out and setting: for `CC1CCN(c2ccc(-c3cccs3)nn2)CC1` the value was 90.2%.
Same read-out and setting: in the case of `CN[C@H]1C[C@H]2c3[nH]c4ccc(-c5ccc(OC)cc5)cc4c3CCN2C(=O)[C@H]1[C@H](C)O` it was 102%; in that of `CCCC(=O)NC(c1ccc(C(C)C)cc1)c1ccc2cccnc2c1O` (stereo not drawn), 95.6%.
In the case of `CCCS(=O)(=O)c1cnc(C2COc3ccccc3O2)nc1N` (stereo not drawn), the inhibition is 96.2%.
On the same count and under the same terms, in the case of `O=C(Nc1nc2cc3c(cc2s1)OCO3)C1=COCCO1` it was 88.1%; in that of `O=C(Nc1nc2cc3c(cc2s1)OCCO3)C1=COCCO1`, 99.1%.
The same measure, in the same setting: in the case of `CN(C)c1ccc(/C=C/c2ccc3c4ccccc4ccc3[n+]2-c2ccccc2)cc1` it was 99.3%; in that of `CCOC(=O)c1c(SCCN2CCCCC2)n(-c2ccccc2)c(=S)n(-c2ccccc2)c1=O`, 97.7%.
Turning to `CN=c1scc(-c2ccccc2F)n1/N=C/c1ccc[nH]1`, the inhibition was 98.7%.
Turning to `Cc1nc(SCC(=O)Nc2nc3ccccc3s2)c(C#N)c(C)c1C`, the inhibition is 95.4%.
With `O=[N+]([O-])c1ccc(S(=O)(=O)c2ccccc2)nc1`, the inhibition was 99.3%.
`COc1ccc(-n2c(O)c(/C=N/Nc3nc(C)cc(C)n3)c3ccccc3c2=O)cc1OC`: the inhibition turned out to be 57.2%.
Regarding `O=C(Nc1ccc(Cc2ccncc2)cc1)c1ccc([N+](=O)[O-])o1`, the inhibition is 99.1%.
Turning to `Cc1ccc(-c2nc(-c3ccccn3)no2)cc1Cl`, the inhibition turned out to be 102%.
For `Cc1ccc2nc(-c3ccc4c(c3)OCCO4)cn2c1`, the inhibition was 98.2%.
In the case of `N=c1n(CC(=O)c2ccc([N+](=O)[O-])cc2)c2ccccc2n1Cc1ccc(Cl)cc1`, the inhibition amounted to 99.6%.
Turning to `O=C(N/N=C/c1ccc(Cl)c([N+](=O)[O-])c1)c1cc(-c2ccc3c4c(cccc24)CC3)n[nH]1`, the inhibition is 95.1% [run 1, dose range 1, at 50 µM].
In the case of `Cc1cc(N2CCN(C)CC2)ccc1NC(=O)c1c2c(nc3ccccc13)CCN(Cc1ccccc1)C2`, the inhibition is 101%.
`O=C(CNC(=O)C(c1ccccc1)c1ccccc1)N/N=C/c1ccc(O)cc1O`: the inhibition came out at 53.4%.
With `COc1ccc(-c2cc3nc(C)n(N)c(=O)c3s2)cc1`, the inhibition is 99.2%.
`Cc1cc(C2=NNC(=NC3CC3)SC2)c(C)n1-c1ccccc1F`: the inhibition is 98%.
As for `Cc1ccccc1CNC(=O)C1CCCN(c2nnc(C)c3c(C)n(-c4ccccc4)nc23)C1` (stereo not drawn), the inhibition turned out to be 99%.
With `CC(C)CC1C(=O)N(Cc2cn(Cc3ccco3)nn2)CCS(=O)(=O)N1Cc1ccc(-c2ccc(F)cc2)cc1` (stereo not drawn), the inhibition was 39%.
As to `Cc1ccccc1OCC(=O)Nc1cccc(C(=O)O)c1`, the inhibition was found to be 99.1%.
Turning to `CN=c1sc2c(n1C)C(=O)c1ccccc1C2=O`, the inhibition stood at 101%.
On the same count and under the same terms, for `COCCCNC(=O)c1ccc(Cn2c(=O)c3ccccc3n(Cc3ccccc3C#N)c2=O)cc1` the value was 63.4%.
As to `Cc1oc(-c2ccc3c(c2)OCCO3)cc1C(=O)O`, the inhibition is 101%.
Turning to `Oc1c(I)cc(Cl)c2cccnc12`, the inhibition was 71.1%.
The same measure, in the same setting: in the case of `Cc1nc(C)c(C(=O)N/N=C/c2cc(Br)ccc2O)s1` it was 101%.

The next test concerns the target PEG-3 (UniProt Q6IN02). The description is as above. The following applies: CREF/GAPDH counter-screens; HeLa PEG-Prom luciferase reporter, overnight, run 2, dose range 1, at 100 µM (top of the series) unless noted.
Consider `c1ccc(-c2nc(-c3ccccn3)no2)cc1`, for which the inhibition stood at 91.1%.
For the compound `COc1ccccc1CNCC(O)Cn1c2ccccc2c2ccccc21` (stereo not drawn), the inhibition came out at 98.7%.
Consider `CN(C)c1c([N+](=O)[O-])cc(N2C(=O)C=CC2=O)cc1[N+](=O)[O-]`, for which the inhibition worked out at 102%.
The same measure, in the same setting: for `O=C(Nc1ncc([N+](=O)[O-])s1)c1ccc2c(c1)OCO2` the value was 89.6%.
Consider `C/C(=N\NC(=O)c1cc(C2CC2)nc2ccccc12)c1ccc(O)cc1O`, for which the inhibition came out at 61.4%.
As to `Nc1ccc(-c2nc3ccc(C(=O)O)cc3s2)cc1`, the inhibition turned out to be 98.9%.
The same measure, in the same setting: for `O=C(NCCc1ccccc1)c1ccc2c(c1)OCO2` the value was 97.8%; for `CN(C)c1ccc(/C=C(\C#N)c2ccccn2)cc1`, 84.6%.
Still for that read-out and setting: for `CCCN1C=CC(=C2C(=O)c3ccccc3C2=O)C=C1` the value was 98.2%; for `O=C(/C=C\Nc1ccc2c(c1)OCO2)c1ccccn1`, 95.1%.
As to `CC1CCN(c2ccc(-c3cccs3)nn2)CC1`, the inhibition came out at 97.2%.
Consider `CN[C@H]1C[C@H]2c3[nH]c4ccc(-c5ccc(OC)cc5)cc4c3CCN2C(=O)[C@H]1[C@H](C)O`, for which the inhibition amounted to 98.8%.
Turning to `CCCC(=O)NC(c1ccc(C(C)C)cc1)c1ccc2cccnc2c1O` (stereo not drawn), the inhibition was 82.8%.
Same read-out and setting: in the case of `CCCS(=O)(=O)c1cnc(C2COc3ccccc3O2)nc1N` (stereo not drawn) it was 94.6%; in that of `O=C(Nc1nc2cc3c(cc2s1)OCO3)C1=COCCO1`, 94%.
Consider `O=C(Nc1nc2cc3c(cc2s1)OCCO3)C1=COCCO1`, for which the inhibition was determined as 98%.
`CN(C)c1ccc(/C=C/c2ccc3c4ccccc4ccc3[n+]2-c2ccccc2)cc1`: the inhibition is 98.8%.
On to `CCOC(=O)c1c(SCCN2CCCCC2)n(-c2ccccc2)c(=S)n(-c2ccccc2)c1=O`, for which the inhibition amounted to 102%.
On to `CN=c1scc(-c2ccccc2F)n1/N=C/c1ccc[nH]1`, for which the inhibition is 99.8%.
`Cc1nc(SCC(=O)Nc2nc3ccccc3s2)c(C#N)c(C)c1C`: the inhibition was determined as 89%.
For `O=[N+]([O-])c1ccc(S(=O)(=O)c2ccccc2)nc1`, the inhibition worked out at 101%.
The same measure, in the same setting: in the case of `COc1ccc(-n2c(O)c(/C=N/Nc3nc(C)cc(C)n3)c3ccccc3c2=O)cc1OC` it was 63.9%.
Consider `O=C(Nc1ccc(Cc2ccncc2)cc1)c1ccc([N+](=O)[O-])o1`, for which the inhibition was 101%.
Take `Cc1ccc(-c2nc(-c3ccccn3)no2)cc1Cl`: the inhibition was determined as 95.2%.
Consider `Cc1ccc2nc(-c3ccc4c(c3)OCCO4)cn2c1`, for which the inhibition is 99.6%.
Consider `N=c1n(CC(=O)c2ccc([N+](=O)[O-])cc2)c2ccccc2n1Cc1ccc(Cl)cc1`, for which the inhibition amounted to 101%.
Still for that read-out and setting: for `O=C(N/N=C/c1ccc(Cl)c([N+](=O)[O-])c1)c1cc(-c2ccc3c4c(cccc24)CC3)n[nH]1` the value was 93.6%; for `Cc1cc(N2CCN(C)CC2)ccc1NC(=O)c1c2c(nc3ccccc13)CCN(Cc1ccccc1)C2`, 98.9%; for `O=C(CNC(=O)C(c1ccccc1)c1ccccc1)N/N=C/c1ccc(O)cc1O`, 52.3%.
In the case of `COc1ccc(-c2cc3nc(C)n(N)c(=O)c3s2)cc1`, the inhibition amounted to 102%.
In the case of `Cc1cc(C2=NNC(=NC3CC3)SC2)c(C)n1-c1ccccc1F`, the inhibition came to 102%.
Regarding `Cc1ccccc1CNC(=O)C1CCCN(c2nnc(C)c3c(C)n(-c4ccccc4)nc23)C1` (stereo not drawn), the inhibition was 101%.
As to `CC(C)CC1C(=O)N(Cc2cn(Cc3ccco3)nn2)CCS(=O)(=O)N1Cc1ccc(-c2ccc(F)cc2)cc1` (stereo not drawn), the inhibition turned out to be 30.4%.
Same read-out and setting: for `Cc1ccccc1OCC(=O)Nc1cccc(C(=O)O)c1` the value was 95.1%; for `CN=c1sc2c(n1C)C(=O)c1ccccc1C2=O`, 98.9%; for `COCCCNC(=O)c1ccc(Cn2c(=O)c3ccccc3n(Cc3ccccc3C#N)c2=O)cc1`, 64%.
For the compound `Cc1oc(-c2ccc3c(c2)OCCO3)cc1C(=O)O`, the inhibition stood at 99.2%.
As for `Oc1c(I)cc(Cl)c2cccnc12`, the inhibition is 41.4%.
Same read-out and setting: for `Cc1nc(C)c(C(=O)N/N=C/c2cc(Br)ccc2O)s1` the value was 101%.
